p53ts 39C kill: kills p53ts cells at the nonpermissive temperature | H1299-p53A138V viability at 39C, ATP luminescence, 24 h | Potency, µM (titrated, usually from 46.1 µM), for inactives: at the highest dose activity change, negative = cell killing, hits mostly cytotoxic | 130,000 tested, 1.5% active; further: nearly all actives have a fitted effect of over 55% in size
Luciferase inh: blocks Photinus pyralis firefly luciferase activity. P08659. purified firefly luciferase, luminescence, 8 min. Potency, µM (series often up to 57.1 µM), without a hit: top-dose activity change, negative = inhibition, usual class: inhibitors. 72,000 tested, 2.2% active. AID 411; further: nearly all actives have a fitted effect of over 40% in size
Target sequence (P08659 whole entry, looked up): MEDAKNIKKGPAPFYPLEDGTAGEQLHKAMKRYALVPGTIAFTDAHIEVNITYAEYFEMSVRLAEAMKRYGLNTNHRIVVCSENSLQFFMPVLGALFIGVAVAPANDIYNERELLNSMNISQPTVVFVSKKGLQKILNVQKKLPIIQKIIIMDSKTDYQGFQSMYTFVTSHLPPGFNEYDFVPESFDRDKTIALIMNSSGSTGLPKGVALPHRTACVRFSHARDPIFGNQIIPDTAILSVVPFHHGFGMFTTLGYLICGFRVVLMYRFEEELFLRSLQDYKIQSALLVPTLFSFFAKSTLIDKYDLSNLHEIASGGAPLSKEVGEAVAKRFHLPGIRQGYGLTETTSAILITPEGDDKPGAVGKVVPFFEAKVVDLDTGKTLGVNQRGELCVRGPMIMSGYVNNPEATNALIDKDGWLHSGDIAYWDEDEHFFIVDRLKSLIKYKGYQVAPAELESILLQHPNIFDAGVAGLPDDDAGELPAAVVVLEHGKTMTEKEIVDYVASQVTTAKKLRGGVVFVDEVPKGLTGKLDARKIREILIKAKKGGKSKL
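Luminescence read-out after 8 min at room temperature; enzyme reaction used luciferin plus 10 uM ATP (linear range) in imidazole buffer pH 7.2 with KCl, MgCl2, Tween 20 and BSA. Each sample was run as a titration.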
p53ts 32C tox: cytotoxicity in p53ts cells at permissive temperature; H1299-p53A138V at 32C, ATP luminescence viability, 24 h; Potency, µM (doses to about 46.1 µM), inactives show top-dose activity change, negative = cytotoxicity, hits mostly cytotoxic; 130,000 tested, 0.93% active;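 further: 0% = DMSO and -100% = full killing by reference compound; nearly all actives have a fitted effect of over 55% in size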
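Viability by ATPlite luminescence after 24 h compound treatment (up to 46 uM) at the permissive 32C. Cells are H1299 carrying p53 A138V. Scale runs from DMSO basal to 100 uM tamoxifen as full kill; AC50 from Hill fits.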
* = called active by the depositor; u = inconclusive; x = no result given; [ ] = dose if it differs, or a comment. In the library only some 2.6% were active in any assay of this set; here they are far more common. The call rests on the fitted dose curve; in most records, active means well fitted curve in the direction sought with a large enough effect; inconclusive means small, poorly fitted or top-dose-only effect, or another doubt; inactive means no such curve, though single readings can be large; an effect the other way counts as inactive or inconclusive. Unless noted, on the % scale 0 is the no-effect control and ±100 the full control effect; potency means the concentration at half of the fitted maximal effect.

SMILES	p53ts 39C kill	Luciferase inh	p53ts 32C tox
Oc1cccc(-c2nc3ccccc3s2)c1	10µM*	10µM*	7.94µM*
CCN1CCN(c2ncnc3c2cnn3-c2cc(Cl)ccc2C)CC1	u	x	-1.6%
Brc1ccc(-c2nc(-c3ccncc3)no2)o1	0.2%	-1.8%	-5.9%
O=C(Nc1ccc2oc(-c3ccccc3)nc2c1)c1cccnc1	-8.6%	-8.8%	-5.7%
Cc1ccc2ncc3c(-c4ccc(F)cc4)nn(CC(=O)Nc4ccccc4C)c3c2c1	-16.3%	x	-1.3%
CC(C)OCCCn1c(SCc2ccccc2Cl)nc2c(sc3ccccc32)c1=O	-16.1%	x	13.1%
Cc1ccc(S(=O)(=O)NCCSc2nnnn2-c2cc(C)ccc2C)cc1	-2.9%	4.7%	5.2%
CCOc1ccccc1Oc1coc2cc(OC(=O)c3ccco3)ccc2c1=O	0.0%	-4.4%	-1.8%
Cc1ccc(CNC(=O)[C@H](C)[C@H]2C[C@]2(C)[C@H](NC(=O)OCc2ccccc2)c2ccccc2)c(F)c1F	u	x	18.9%
Cc1ccc(S(=O)(=O)c2nc(-c3cccs3)oc2SC(C)C)cc1	u	x	19.8%
COc1ccc(C(=O)c2oc3ccc(OC)cc3c2N)cc1	-10.8%	10µM*	-1.2%
Cc1ccc(C)c(NC(=O)CSc2nnc3[nH]c(=O)cc(-c4ccccc4)n23)c1	1.26µM*	x	u
COc1cccc(-n2c(-c3ccccc3F)nc3c(cnn3-c3ccc(C)cc3)c2=O)c1	13.4%	x	12.5%
CC1Cc2cc(S(=O)(=O)NCc3ccc(N(C)C)cc3)ccc2N1C(=O)C1CCC1 (centres undefined)	x	x	-0.1%
CC(=O)c1cc(C)oc1C	-9.0%	x	-5.8%[1.84 µM]
O=C(NCC1CCCO1)c1cc(-c2ccccc2)on1 (centres undefined)	5.2%	-0.3%	6.3%
CCN(CC)C(=O)Oc1ccc2c(=O)c(-c3ccccc3)coc2c1	u	15.8µM*	-23.4%
CCc1nnc(NC(=O)c2ccc(S(=O)(=O)N(CC)CC)cc2)s1	9.8%	-3.2%	2.4%
COc1ccc(CC(=O)c2ccccc2C(=O)O)cc1	10µM*	3.8%	u
CCOC(=O)c1ccc(OC(=O)c2cn(-c3ccc(C)cc3)c(=O)c3ccccc23)cc1	-26.5%	x	-2.5%
Cc1ccc(Cl)cc1N1CCN(C(=O)C2CCCN(Cc3nc(-c4cccc(Cl)c4)oc3C)C2)CC1 (centres undefined)	u	x	-15.0%
CCc1nnc(NC(=O)c2ccc(S(=O)(=O)N(CC)Cc3ccccc3)cc2)o1	u	-1.1%	-16.0%
CCCCC(CC)CN=C(N)NC(N)=NCCCCCCN=C(N)NC(N)=NCC(CC)CCCC (centres undefined)	u	x	15.8µM*
COc1cc(Cl)c(NC(=O)c2cc3ccccn3n2)c(OC)c1	-1.8%	x	-8.7%
CC1CC(C)(C)Nc2ccc(OC(=O)c3ccco3)cc21 (centres undefined)	10µM*	12.6µM*	15.8µM*
SMILES	p53ts 39C kill	Luciferase inh	p53ts 32C tox
Cc1cc(C)cc(NC(=O)COCc2cc(-c3ccc4c(c3)OCO4)on2)c1	x	x	-10.0%
COc1ccc(NC(=O)Cn2c(=O)n(CC(=O)NCCc3ccccc3)c(=O)c3ccccc32)cc1	13.8%	x	20.4%
OC[C@H]1O[C@@H](n2cnc3c(NCc4ccccc4)ncnc32)[C@H](O)[C@@H]1O	10µM*	x	6.31µM*
O=C(CN1C(=O)C(c2ccc(F)cc2)=NC12CCCCCC2)Nc1ccc(F)c(Cl)c1	10µM*	x	19.8%
CCc1nc(-c2cc(S(=O)(=O)N3CCN(c4ccccc4F)CC3)ccc2OC)no1	-2.9%	x	-4.0%
CCc1nnc(SCC(=O)Nc2ccc(Cl)cc2F)c2cc3occc3n12	-7.8%	x	-3.2%
COCCN(CCOC)c1ncnc2c1cnn2-c1ccc(Cl)cc1	-7.0%	-18.4%	-6.7%
COc1cc(Cl)c(C)cc1NC(=O)c1cnn(-c2ccc(F)cc2F)c1C1CCN(C(=O)OC(C)(C)C)CC1	14.6%	x	4.0%
CCCCn1c(CN2CCN(c3cccc(Cl)c3)CC2)nc2c1c(=O)[nH]c(=O)n2C	-20.2%	2.3%	-5.3%
COc1ccc(CCNC(=O)CCCCn2c(=O)c3ccccc3n(Cc3ccc(Cl)cc3)c2=O)cc1OC	u	x	-9.5%
COc1ccc(S(=O)(=O)N2CCN(c3ccccc3F)CC2)cc1-c1noc(C)n1	12.6µM*	x	u
Cc1sc(-c2cc3c([nH]c2=O)CC(c2ccccc2)CC3=O)nc1-c1ccc(Cl)cc1 (centres undefined)	4.2%	x	12.6%
O=C(Cn1c(=O)c2ccccc2n(CC(=O)Nc2ccc(F)cc2)c1=O)NCCc1ccccc1	-2.2%	x	2.4%
CCN1CCN(CCCNC(=O)c2cc3c(s2)-c2c(C)cccc2OC3)CC1	25.1µM*	x	u
OC[C@@H]1CCC[C@H](n2cnc3c(=S)nc[nH]c32)O1	-1.4%[9.22 µM]	2.1%[11.4 µM]	-0.3%[9.22 µM]
CC(C)COc1ccc(C(=O)Nc2onc3c2CCCC3)cc1	15.8µM*	x	u
Cc1nc2nc(-c3ccccc3)cn2nc1C	u	12.6µM*	u
CCOc1ccc(NC(=O)c2sc3nc(-c4ccc(OC)cc4)cn3c2C)cc1	-7.2%	x	2.8%
COc1ccc(C(=O)/C=C/c2cn(CC(O)CN3CCCCCC3)c3ccccc23)cc1OC (centres undefined)	12.6µM*	x	-16.3%
CCCCOc1ccc(C(=O)CCN2CCCCC2)cc1	-8.6%	0.9%[25.5 µM]	-0.3%
O=C(Nc1ccccc1Br)c1cc(S(=O)(=O)NC2CCCCC2)ccc1F	-10.8%	x	25.2%
CCc1ccc(-c2cn3nc(C)c(C)nc3n2)cc1	x	1µM*	x
CCc1ccc(C(=O)c2cnc3ccc(F)cc3c2S(=O)(=O)c2ccccc2)cc1	-17.2%	x	15.7%
c1ccc(-c2cn3nc(-c4ccccc4)cnc3n2)cc1	-2.3%	x	x
c1ccc(OCCSc2nnc3sc4ccccc4n23)cc1	u	25.1µM*	u
SMILES	p53ts 39C kill	Luciferase inh	p53ts 32C tox
CC(=O)c1c(C)n(-c2cccc(Cl)c2)c2ccc(OC(=O)c3ccccc3)cc12	10.4%	x	3.9%
Cc1ccc(Oc2nc3c(c(=O)n(Cc4ccccc4)c(=O)n3C)n2C)cc1C	-13.8%	x	5.2%
Cc1ccc(CNC(=O)c2ccc(Cn3c(=O)c4ccccc4n(CC(=O)Nc4ccc(C)cc4C)c3=O)cc2)cc1	u	x	-16.3%
CCN(CC)S(=O)(=O)c1nnc(NC(=O)COc2ccc(Cl)cc2)s1	15.8µM*	x	u
O=C(Nc1ccc(-c2nc3cc(Cl)ccc3o2)cc1)C1CCCO1 (centres undefined)	7.9%	x	4.1%
CCC(Sc1nnc2c3ccccc3n(C)c2n1)C(=O)Nc1nnc(C(C)C)s1 (centres undefined)	10.2%	x	1.3%
CC1CCc2nc(NC(=O)C3CCCO3)sc2C1 (centres undefined)	12.6µM*	12.6µM*	10µM*
Cc1ccc(S(=O)(=O)Nc2ccccc2C(=O)c2ccc(C)c(C)c2)cc1	14.4%[9.22 µM]	-1.6%[11.4 µM]	-8.0%[9.22 µM]

From PubChem
